From the supplement of paper PMC11732987, “Enantioselective OTUD7B fragment discovery through chemoproteomics screening and high-throughput optimisation” (Communications Chemistry, 2025)

Assays:
Test in all cases: log2 ratio of Biotin-Ahx-Ub-VS probe labelling (fragment/DMSO); higher = less target engagement (more negative = stronger competition), active = hit call of the paper (q ≤ 0.05, log2 ratio ≤ -1)
Conditions in all cases: compound concentration: 200 uM; treatment time: 3 h
USP34 = USP34 (UniProt Q70CQ2)
Method in brief: (§1)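 Labelled DUBs from HEK293T lysate were NeutrAvidin-enriched, digested with LysC and trypsin, and run by diaPASEF LC-MS/MS. Before that, each 495 µg sample in Tris/CHAPS/IGEPAL buffer with protease inhibitors was treated in triplicate with fragment at 200 µM or vehicle for 3 h, then with Biotin-Ahx-Ub-VS at 0.5 µM final for 1 h. Values are average log2 ratios of fragment over vehicle by unpaired t-test, based on global-median-normalised Spectronaut label-free quantities from proteins with ≥2 unique peptides.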

USP36 = target: T1, USP36 (UniProt Q9P275)
T1 sequence (whole entry): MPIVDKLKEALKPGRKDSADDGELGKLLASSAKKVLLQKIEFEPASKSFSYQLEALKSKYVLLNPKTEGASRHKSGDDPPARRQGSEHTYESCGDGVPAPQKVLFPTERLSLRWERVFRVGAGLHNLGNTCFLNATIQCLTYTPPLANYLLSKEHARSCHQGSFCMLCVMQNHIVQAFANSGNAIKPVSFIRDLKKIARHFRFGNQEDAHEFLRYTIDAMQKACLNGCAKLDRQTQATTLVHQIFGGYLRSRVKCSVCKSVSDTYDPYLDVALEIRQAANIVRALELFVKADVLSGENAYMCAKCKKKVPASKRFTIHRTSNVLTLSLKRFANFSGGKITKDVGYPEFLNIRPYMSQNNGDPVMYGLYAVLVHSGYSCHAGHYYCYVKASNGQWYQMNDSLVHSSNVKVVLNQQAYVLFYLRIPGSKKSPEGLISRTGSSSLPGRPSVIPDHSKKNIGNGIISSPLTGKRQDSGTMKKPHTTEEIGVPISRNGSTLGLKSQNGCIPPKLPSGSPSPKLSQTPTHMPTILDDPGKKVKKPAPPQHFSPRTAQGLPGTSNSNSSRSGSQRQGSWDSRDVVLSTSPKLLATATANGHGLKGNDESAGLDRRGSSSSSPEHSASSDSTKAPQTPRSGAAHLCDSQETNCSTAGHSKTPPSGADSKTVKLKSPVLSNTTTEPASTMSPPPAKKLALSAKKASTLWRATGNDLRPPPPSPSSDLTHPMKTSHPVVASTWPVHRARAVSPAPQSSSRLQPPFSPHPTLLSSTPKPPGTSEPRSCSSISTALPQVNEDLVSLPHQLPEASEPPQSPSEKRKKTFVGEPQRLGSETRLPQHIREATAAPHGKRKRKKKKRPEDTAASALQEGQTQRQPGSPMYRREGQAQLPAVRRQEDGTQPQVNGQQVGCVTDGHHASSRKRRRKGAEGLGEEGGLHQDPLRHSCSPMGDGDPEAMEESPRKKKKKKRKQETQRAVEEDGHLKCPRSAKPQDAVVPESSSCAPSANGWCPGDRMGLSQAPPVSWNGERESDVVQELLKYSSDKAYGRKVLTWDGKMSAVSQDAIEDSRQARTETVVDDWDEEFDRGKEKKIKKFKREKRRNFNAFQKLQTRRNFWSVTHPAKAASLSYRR
Method in brief: as §1

USP38 = target: T2, USP38 (UniProt Q8NB14)
T2 sequence (whole entry): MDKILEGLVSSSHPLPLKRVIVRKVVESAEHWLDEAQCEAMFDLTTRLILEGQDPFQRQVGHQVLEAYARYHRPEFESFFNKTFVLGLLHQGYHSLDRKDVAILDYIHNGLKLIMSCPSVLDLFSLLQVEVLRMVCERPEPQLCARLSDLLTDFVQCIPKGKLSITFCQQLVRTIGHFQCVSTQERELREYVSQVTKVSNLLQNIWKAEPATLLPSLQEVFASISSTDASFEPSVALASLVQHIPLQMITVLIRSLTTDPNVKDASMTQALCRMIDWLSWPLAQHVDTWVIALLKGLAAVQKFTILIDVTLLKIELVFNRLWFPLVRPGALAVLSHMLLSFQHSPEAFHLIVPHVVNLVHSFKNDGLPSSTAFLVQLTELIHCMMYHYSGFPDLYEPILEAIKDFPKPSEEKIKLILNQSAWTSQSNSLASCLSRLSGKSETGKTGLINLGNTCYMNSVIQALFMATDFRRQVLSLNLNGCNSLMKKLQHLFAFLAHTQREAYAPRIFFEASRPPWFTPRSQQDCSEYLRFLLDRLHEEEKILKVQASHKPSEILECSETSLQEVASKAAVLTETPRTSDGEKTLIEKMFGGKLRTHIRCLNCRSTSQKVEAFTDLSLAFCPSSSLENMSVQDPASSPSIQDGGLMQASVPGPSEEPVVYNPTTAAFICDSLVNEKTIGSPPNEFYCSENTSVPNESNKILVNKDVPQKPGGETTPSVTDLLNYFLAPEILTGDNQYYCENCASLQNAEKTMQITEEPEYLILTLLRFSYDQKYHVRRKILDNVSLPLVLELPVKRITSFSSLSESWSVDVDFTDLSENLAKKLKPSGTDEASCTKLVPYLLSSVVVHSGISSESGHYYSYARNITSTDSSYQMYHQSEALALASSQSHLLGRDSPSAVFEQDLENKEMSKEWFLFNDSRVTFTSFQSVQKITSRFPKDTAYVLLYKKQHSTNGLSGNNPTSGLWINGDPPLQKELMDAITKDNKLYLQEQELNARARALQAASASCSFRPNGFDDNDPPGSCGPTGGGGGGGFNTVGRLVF
Method in brief: as §1

USP39 = target: T3, USP39 (UniProt Q53GS9)
T3 sequence (whole entry): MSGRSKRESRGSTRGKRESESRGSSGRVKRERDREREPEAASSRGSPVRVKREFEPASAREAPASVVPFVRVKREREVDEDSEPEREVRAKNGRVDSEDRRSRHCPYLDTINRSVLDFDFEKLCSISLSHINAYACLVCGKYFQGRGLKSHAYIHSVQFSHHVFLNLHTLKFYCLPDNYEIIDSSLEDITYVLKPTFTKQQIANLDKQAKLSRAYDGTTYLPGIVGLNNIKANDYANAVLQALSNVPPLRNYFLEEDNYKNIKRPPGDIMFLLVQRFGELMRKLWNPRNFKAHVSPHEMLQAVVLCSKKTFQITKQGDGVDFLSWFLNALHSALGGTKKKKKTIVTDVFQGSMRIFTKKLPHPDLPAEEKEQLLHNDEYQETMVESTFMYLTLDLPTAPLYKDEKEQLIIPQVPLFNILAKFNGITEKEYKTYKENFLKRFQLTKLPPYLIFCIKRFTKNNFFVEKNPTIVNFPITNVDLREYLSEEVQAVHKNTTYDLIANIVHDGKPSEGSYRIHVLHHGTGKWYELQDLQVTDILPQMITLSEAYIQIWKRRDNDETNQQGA
Method in brief: as §1

USP4 = target: T4, USP4 (UniProt Q13107)
T4 sequence (whole entry): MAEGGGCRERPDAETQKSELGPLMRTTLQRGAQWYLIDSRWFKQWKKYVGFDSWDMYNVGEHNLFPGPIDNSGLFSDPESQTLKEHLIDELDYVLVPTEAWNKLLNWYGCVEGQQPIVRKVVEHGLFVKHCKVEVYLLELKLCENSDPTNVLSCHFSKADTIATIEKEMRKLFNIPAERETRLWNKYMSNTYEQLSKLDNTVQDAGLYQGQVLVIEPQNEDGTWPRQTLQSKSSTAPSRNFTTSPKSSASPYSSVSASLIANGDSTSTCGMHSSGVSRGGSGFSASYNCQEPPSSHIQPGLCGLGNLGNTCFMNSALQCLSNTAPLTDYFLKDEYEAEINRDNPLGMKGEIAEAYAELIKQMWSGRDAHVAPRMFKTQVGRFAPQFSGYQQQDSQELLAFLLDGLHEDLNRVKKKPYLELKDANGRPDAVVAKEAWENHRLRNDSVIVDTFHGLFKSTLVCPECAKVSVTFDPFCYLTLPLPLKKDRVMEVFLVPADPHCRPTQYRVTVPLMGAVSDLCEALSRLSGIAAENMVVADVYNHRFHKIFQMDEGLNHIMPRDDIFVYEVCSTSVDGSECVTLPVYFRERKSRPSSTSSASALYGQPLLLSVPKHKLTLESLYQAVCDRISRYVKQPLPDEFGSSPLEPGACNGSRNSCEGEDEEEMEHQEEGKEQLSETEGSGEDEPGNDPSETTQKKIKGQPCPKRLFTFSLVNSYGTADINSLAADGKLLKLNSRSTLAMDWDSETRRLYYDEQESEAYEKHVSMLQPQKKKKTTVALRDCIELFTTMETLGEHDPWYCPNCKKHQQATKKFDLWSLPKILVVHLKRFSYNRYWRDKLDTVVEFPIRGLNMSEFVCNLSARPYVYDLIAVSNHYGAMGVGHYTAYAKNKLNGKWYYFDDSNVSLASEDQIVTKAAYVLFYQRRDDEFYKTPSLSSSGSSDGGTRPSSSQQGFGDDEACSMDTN
Method in brief: as §1

Measured: log2 ratio of Biotin-Ahx-Ub-VS probe labelling

USP34, sequence (Q70CQ2 whole entry, the tested form may be a part): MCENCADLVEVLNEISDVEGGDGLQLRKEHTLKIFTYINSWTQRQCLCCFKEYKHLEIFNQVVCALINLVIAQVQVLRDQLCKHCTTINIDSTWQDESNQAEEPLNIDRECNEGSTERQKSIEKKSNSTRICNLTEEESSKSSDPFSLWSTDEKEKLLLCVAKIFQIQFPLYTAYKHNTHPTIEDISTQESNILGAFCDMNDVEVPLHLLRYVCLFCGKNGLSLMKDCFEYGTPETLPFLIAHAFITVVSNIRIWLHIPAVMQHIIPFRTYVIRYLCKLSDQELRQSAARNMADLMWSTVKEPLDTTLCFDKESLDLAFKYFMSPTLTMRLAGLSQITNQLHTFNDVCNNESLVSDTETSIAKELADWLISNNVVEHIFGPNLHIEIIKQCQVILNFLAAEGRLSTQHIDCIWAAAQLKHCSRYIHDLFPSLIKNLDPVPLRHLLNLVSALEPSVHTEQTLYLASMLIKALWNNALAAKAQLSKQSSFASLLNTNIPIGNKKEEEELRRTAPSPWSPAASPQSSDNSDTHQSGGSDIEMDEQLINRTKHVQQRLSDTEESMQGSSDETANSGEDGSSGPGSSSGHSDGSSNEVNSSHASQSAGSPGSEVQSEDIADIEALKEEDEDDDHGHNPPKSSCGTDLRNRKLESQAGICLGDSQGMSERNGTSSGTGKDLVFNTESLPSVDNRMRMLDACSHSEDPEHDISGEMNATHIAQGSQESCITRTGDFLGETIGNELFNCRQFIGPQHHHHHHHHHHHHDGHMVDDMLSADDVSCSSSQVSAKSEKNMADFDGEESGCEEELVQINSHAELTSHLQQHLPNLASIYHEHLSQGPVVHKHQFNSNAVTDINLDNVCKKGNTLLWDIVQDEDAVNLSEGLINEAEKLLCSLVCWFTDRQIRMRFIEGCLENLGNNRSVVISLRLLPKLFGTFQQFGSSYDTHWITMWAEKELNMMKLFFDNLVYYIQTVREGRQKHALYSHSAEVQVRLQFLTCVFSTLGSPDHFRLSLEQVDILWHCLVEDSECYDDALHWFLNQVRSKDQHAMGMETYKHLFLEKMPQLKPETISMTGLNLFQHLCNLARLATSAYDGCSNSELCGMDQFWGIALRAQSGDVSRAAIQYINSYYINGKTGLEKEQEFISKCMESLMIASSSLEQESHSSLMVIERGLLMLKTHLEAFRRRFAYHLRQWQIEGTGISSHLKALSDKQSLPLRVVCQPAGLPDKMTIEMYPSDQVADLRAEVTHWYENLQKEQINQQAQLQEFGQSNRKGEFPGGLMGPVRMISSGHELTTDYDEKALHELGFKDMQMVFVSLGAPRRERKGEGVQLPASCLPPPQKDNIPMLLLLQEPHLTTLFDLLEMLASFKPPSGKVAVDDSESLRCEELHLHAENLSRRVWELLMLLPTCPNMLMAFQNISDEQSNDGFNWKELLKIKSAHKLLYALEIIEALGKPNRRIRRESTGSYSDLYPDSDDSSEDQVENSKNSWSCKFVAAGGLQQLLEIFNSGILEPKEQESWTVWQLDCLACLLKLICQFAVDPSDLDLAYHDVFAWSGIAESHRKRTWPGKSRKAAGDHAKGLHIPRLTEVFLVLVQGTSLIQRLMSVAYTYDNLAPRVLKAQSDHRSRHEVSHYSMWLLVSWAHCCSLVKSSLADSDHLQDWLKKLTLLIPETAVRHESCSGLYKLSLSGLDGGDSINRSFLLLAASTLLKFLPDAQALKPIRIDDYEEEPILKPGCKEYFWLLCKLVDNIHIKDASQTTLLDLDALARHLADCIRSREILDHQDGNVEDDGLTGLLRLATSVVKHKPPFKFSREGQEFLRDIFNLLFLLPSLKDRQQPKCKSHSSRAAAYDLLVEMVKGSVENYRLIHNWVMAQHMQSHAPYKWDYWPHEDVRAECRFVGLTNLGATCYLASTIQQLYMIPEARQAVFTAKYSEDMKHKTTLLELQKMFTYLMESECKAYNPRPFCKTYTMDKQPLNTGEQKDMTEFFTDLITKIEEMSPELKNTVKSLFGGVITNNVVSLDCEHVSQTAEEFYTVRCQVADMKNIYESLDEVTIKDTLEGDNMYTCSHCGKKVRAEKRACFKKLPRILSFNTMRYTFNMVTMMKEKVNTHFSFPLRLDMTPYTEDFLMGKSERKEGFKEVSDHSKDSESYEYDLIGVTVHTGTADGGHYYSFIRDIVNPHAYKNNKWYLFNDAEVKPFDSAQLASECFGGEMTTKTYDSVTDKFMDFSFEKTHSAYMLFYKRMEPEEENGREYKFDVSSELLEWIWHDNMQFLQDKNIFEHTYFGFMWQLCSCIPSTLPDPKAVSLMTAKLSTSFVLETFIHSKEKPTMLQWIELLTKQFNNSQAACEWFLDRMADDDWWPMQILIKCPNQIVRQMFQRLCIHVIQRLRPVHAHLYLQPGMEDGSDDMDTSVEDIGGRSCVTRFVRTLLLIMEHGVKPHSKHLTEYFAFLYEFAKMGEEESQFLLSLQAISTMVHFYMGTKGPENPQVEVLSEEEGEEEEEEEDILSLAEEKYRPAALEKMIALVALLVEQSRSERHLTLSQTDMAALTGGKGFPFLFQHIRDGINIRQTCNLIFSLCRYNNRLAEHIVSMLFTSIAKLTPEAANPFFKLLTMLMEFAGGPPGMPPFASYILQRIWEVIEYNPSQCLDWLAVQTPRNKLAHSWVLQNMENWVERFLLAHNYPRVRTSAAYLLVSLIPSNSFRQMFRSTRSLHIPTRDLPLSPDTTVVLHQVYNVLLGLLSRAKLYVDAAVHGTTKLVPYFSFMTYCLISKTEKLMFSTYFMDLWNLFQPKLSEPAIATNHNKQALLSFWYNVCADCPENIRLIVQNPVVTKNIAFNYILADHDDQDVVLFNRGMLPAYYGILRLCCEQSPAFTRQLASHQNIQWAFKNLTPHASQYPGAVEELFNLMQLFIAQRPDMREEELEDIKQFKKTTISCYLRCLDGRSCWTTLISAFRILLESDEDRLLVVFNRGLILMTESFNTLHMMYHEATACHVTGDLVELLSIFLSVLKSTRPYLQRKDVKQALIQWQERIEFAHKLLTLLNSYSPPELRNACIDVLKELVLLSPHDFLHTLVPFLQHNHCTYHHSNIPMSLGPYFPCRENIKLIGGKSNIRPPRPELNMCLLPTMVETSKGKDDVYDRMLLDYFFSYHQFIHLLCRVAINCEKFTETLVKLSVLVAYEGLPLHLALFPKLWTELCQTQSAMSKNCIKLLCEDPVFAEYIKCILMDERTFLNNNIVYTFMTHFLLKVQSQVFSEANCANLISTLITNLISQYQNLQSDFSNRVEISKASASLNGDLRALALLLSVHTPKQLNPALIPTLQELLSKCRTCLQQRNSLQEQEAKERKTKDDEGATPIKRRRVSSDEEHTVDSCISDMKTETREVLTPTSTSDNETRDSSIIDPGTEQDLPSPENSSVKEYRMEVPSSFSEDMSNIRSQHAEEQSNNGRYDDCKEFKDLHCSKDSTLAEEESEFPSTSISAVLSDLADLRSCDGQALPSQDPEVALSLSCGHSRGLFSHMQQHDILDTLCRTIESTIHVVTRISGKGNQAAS

Cc1cc(NC(=O)CCl)n(-c2ccccc2)n1
inactive: USP34 -0.374 | USP36 -0.0233 | USP38 -0.067 | USP39 -0.12 | USP4 0.0467
